# Bioassay records from PubChem.
# Compounds with a hit are over-represented: about 9.4% of the library has one in this group of screens.
# NPC1 prom act – activates the NPC1 promoter; Huh7 NPC1 promoter luciferase reporter, 24 h; Potency, µM (series often up to 9.22 µM), without a hit: at the top dose activation, usual class: activators; hit rate 2.4% among 320,000; AID 485313; also: % of control where 0% means no effect; nearly all actives have a fitted effect of over 60% in size
#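 Quantitative HTS used a cell-based reporter: Huh7 cells stably bearing the NPC1 promoter upstream of luciferase were treated with compounds for 24 h, and promoter activation was read as luminescence.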
# FLuc modulator – firefly luciferase modulation, counter-screen for miR-21 project; Potency, µM (titrated, usually from 57.5 µM), without a hit: top-dose activity change, negative = inhibition, most hits filed as inhibitors; purified FLuc, Km substrates, luminescence inhibition; P08659; hit rate 6.9% among 360,000;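 also: plate controls were vehicle for no effect and reference inhibitor for full effect; nearly all actives have a fitted effect of over 55% in size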
# Target sequence (P08659 whole entry, looked up): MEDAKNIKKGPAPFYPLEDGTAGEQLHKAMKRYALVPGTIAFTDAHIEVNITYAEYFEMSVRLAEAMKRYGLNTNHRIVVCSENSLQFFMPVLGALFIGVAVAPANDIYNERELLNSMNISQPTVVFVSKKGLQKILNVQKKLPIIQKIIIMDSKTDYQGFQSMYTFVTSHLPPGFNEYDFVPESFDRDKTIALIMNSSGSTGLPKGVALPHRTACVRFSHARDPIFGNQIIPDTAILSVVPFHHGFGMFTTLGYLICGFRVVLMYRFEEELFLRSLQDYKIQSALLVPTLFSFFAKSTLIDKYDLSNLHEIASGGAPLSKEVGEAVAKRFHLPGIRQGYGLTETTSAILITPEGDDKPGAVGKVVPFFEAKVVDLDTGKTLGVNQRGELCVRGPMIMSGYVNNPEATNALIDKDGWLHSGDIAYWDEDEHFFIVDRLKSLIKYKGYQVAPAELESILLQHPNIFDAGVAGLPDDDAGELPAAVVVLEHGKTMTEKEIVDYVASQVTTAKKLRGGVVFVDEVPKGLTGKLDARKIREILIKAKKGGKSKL
#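 Purified P. pyralis luciferase (10nM final) with 10uM D-luciferin and 10uM ATP (Km levels) in 50mM Tris acetate pH 7.5, 10mM Mg acetate, 0.01% Tween-20, 0.05% BSA; qHTS 6-point titration, ~60 µM downward; luminescence read.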
# ELG1 genotox – induces genotoxicity in HEK293T cells with luciferase-tagged ELG1; HEK293T ELG1-luciferase reporter, luminescence, 16 h; hit rate 1.3% among 330,000; Potency, µM (titrated, usually from 46 µM), without a hit: at the top dose activity change, positive = activation, hits mostly activators; also: % of control where 0% means no effect; nearly all actives have a fitted effect of over 60% in size
#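 ELG1-luciferase HEK293T cells, 2,000/well; compound pinned in; 16 hr, 37 °C, 5% CO2; ONE-Glo, 30 min RT; luminescence on CCD imager.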
# SMN2 splice enh – SMN2 splice variant enhancement; HEK293 SMN2-luciferase splicing reporter, luminescence, 30-36 h; Potency, µM (doses to about 46.1 µM), inactives show at the top dose activity change, positive = activation, usual class: activators; AID 1458; hit rate 2.8% among 210,000; also: % of control where 0% means no effect; nearly all actives have a fitted effect of over 55% in size
#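 HEK293 cells carry an SMN2 […]–luciferase reporter in which exon 7 inclusion puts luciferase in frame. Cells were plated 10-12 h before compound addition, then incubated 30-36 h at 37C. ONE-Glo luminescence was read; sodium butyrate at 4.5 mM final served as control.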
# Rab9 promoter act – activators of Rab9 promoter | hit rate 2.8% among 320,000 | Potency, µM (doses to about 9.22 µM), without a hit: top-dose activation, negative = inhibition, hits mostly activators | Huh7 Rab9 promoter-luciferase reporter, luminescence, 24 h; also: % of control where 0% means no effect; nearly all actives have a fitted effect of over 60% in size
#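 Stable Rab9-luc Huh7, 1500 cells/well, 2 h settle; cmpd in DMSO, 24 h, 37 °C/5% CO2; luciferase reagent 10 min RT; luminescence.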
# ELG1 DNA repair – ELG1-dependent DNA repair inhibition | HEK293T ELG1-luciferase reporter, luminescence, 16 h; DNA damage induced by 5-fluorouridine | Potency, µM (series often up to 46.1 µM), for the others: at the highest dose activity change, negative = inhibition, most hits filed as inhibitors | hit rate 2.3% among 330,000 | AID 504467; also: % is scaled to controls: 0 for no effect and ±100 for the full control effect; nearly all actives have a fitted effect of over 55% in size
#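 Luminescence from the luciferase reporter, measured 30 min after ONE-Glo reagent at room temperature, was the read-out. Beforehand, 2,000 cells per well were exposed for 16 hr at 37 °C to 5-fluorouridine together with compound or vehicle.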
# Numbers without * were called inactive; ? = inconclusive; nt = not tested or not shown; [ ] = remark or other dose. Calls follow the shape of the dose curve; as a rule, active = well fitted curve in the direction sought with a large enough effect; inconclusive = small, poorly fitted or top-dose-only effect, or another doubt; inactive = no such curve, though single readings can be large; an effect the other way counts as inactive or inconclusive. Potency is read from the fitted curve at half-maximal effect.
SMILES,NPC1 prom act,FLuc modulator,ELG1 genotox,SMN2 splice enh,Rab9 promoter act,ELG1 DNA repair
Cc1cc(O)c(C=O)c2c1C(=O)Oc1c(COC(=O)/C=C/C(=O)O)c(O)c(C(=O)O)c(C)c1O2,nt,nt,nt,-15%,nt,nt
O=c1cc(-c2ccc(O)cc2)oc2c(O)c(O)c(O)c(O)c12,-5%,1%,-1%,nt,-1%,-22%
COc1ccc(NC(=O)CN2C(=O)CCn3nc(-c4cccn4C)cc32)cc1,nt,-8%,nt,nt,nt,nt
COc1ccc(-c2nc(-c3ccccc3)c(-c3cccs3)[nH]2)cc1OC,9%,?,-28%,20%,0%,15µM*
CCCC=O,nt,nt,nt,20%,nt,nt
O=C(N/N=C/c1ccc(O)cc1)c1cc(C23CC4CC(CC(C4)C2)C3)[nH]n1,-2%,13µM*,4%,nt,10%,-25%
Cc1cc(C(F)(F)F)c2c(N)c(C(=O)Nc3cc(C)on3)sc2n1,?,?,?,-43%,3.5µM*,?
CCN(C(=O)CCS(=O)(=O)c1ccc2c(c1)CCN2C(C)=O)c1cccc(C(F)(F)F)c1,nt,-2%,nt,-1%,nt,nt
O=C(O)/C(Cc1cn[nH]n1)=N\O,nt,nt,nt,-12%[9.22 µM],nt,nt
COc1ccccc1Nc1ccc(C(=O)NCc2cccs2)cn1,-3%,-1%,-8%,nt,-2%,?
Clc1ccc(-c2noc(/C=C/c3ccccc3)n2)cc1,27%,?,?,nt,24%,?
CCCC(=O)Nc1ccc(-c2csc(-c3cccnc3)n2)cc1,13%,?,-4%,nt,?,-19%
CCOC(=O)c1c(NC(=O)COC(=O)Cc2ccccc2[N+](=O)[O-])sc(C(=O)N(C)C)c1C,-2%,-4%,1%,nt,-4%,-24%
Cc1ccc(CNC(=O)CN2C(=O)CSc3ccc(S(=O)(=O)N4CCCC4)cc32)cc1,nt,-7%,nt,nt,nt,nt
Brc1ccc(-c2noc(CCc3ccccc3)n2)o1,19%,24µM*,15%,18%,19%,?
Cc1ccc(OCC(=O)Nc2ccncc2)c(C)c1,-4%,12µM*,12%,nt,4%,?
CC1C(=O)NN=C1C(=O)N/N=C\c1ccc(O)cc1O (centres undefined),-3%,17µM*,-6%,-3%,-4%,11%
COc1ccc(NC(=O)/C(C#N)=C\c2ccc(Br)o2)cc1,19%,-16%,12%,nt,25%,?
Nc1ccccc1C(=O)/C=C/c1ccccc1,nt,nt,nt,5%,nt,nt
O=C(Cn1nc(-c2ccccc2)c2cnc3ccccc3c21)Nc1ccccc1,nt,-1%,nt,8%,nt,nt
CCc1nnc(NC(=O)c2cc(C)nc3ccccc23)s1,1%,-16%,2%,5%,3%,2%
Cc1cc(C(=O)CN2C(=O)c3cccc(N)c3C2=O)c(C)n1Cc1cccs1,1.3µM*,1.1µM*,2.9µM*,8.9µM*,1.1µM*,?
CCCc1cc(=O)[nH]c(Nc2ccc(O)cc2C)n1,nt,0%,nt,15%,nt,nt
COc1ccc(OC)c(NC(=O)C(C)n2c(=O)c(-c3ccccc3NC(C)=O)nc3ccccc32)c1 (centres undefined),nt,-7%,nt,nt,nt,nt
COc1cccc(-c2nc3c(C#N)c[nH]n3c2NC2CCCC2)c1OC,nt,-16%,nt,nt,nt,nt
SMILES,NPC1 prom act,FLuc modulator,ELG1 genotox,SMN2 splice enh,Rab9 promoter act,ELG1 DNA repair
CN(C)S(=O)(=O)c1ccc2nc(NC(=O)c3cccnc3)sc2c1,nt,3.8µM*,nt,14µM*,nt,nt
CCOc1ccc(/C=C/C(=O)Oc2ccc(OC)cc2)cc1,-1%,?,3%,nt,2%,-4%
CC1Cc2ccccc2N1C(=O)C1CCCN(S(=O)(=O)c2cccc3cccnc23)C1 (centres undefined),1%,1%,-9%,-7%,-8%,21µM*
CN(C)C(=O)c1ccc(NC(=O)c2ccccc2Sc2ccccc2C#N)cc1,0%,3%,-1%,9%,6%,1%
CC(C)Oc1ncnc2c1[nH]c1ccccc12,-9%,15µM*,-2%,nt,-16%,?
COc1ccc(/C=C2\CN(Cc3ccccc3)C/C(=C\c3ccc(OC)c(O)c3)C2=O)cc1O,-38%,-7%,-11%,nt,-30%,?
O=C1c2cccc(OCC(=O)N3N=C(c4cccs4)CC3c3ccc(F)cc3)c2CCN1Cc1cccnc1 (centres undefined),-7%,2%,-8%,2%,2%,18µM*
CCn1cc(C(=O)NCc2ccc3c(c2)OCO3)c(=O)c2cc(S(=O)(=O)N(C)C)ccc21,-1%,-6%,-3%,-24%,-7%,16µM*
O=C(Nc1cccc(S(=O)(=O)N2CCCCCC2)c1)c1cc(=O)c2ccccc2o1,-11%,-3%,-20%,-57%,-12%,12µM*
COc1ccc(CCNC(=O)Cn2cc(S(=O)(=O)Cc3ccccc3Cl)c3ccccc32)cc1OC,nt,-16%,nt,nt,nt,nt
C/C(=N/OC(=O)CC(C)C)c1cc(-c2ccc(Cl)cc2)no1,?,?,?,18µM*,2.8µM*,?
COc1ccccc1Nc1cc(C(=O)NC2CCCC2)c2ccccc2n1,1%,12µM*,1%,-6%,0%,0%
COc1cccc(OC)c1C(=O)Nc1ccc2c(c1)OCCO2,-2%,-1%,-1%,1%,-11%,11%
Cc1ccc(NC(=O)C2CCCN(C(=O)c3ccc(Cl)cc3)C2)cc1C (centres undefined),16%,27µM*,9%,-15%,?,2%
FC(F)(F)COc1cc(-c2nnc(SCc3ccccc3)n2Cc2ccco2)cc(OCC(F)(F)F)n1,?,2%,-14%,nt,-5%,18µM*
O=c1oc2ccccc2c(O)c1/C=N/c1ccccn1,-5%,11µM*,-3%,-6%,2%,5%
Cc1c(C(=O)Nc2ccc3c(c2)OCO3)oc2ccccc12,2µM*,1.9µM*,2.6µM*,nt,2.2µM*,?
O=C(COc1ccccc1)Nc1cccc(-c2cn3cccnc3n2)c1,14%,15µM*,-7%,nt,?,?
CCOC(=O)C(C)/C(C)=N/NC(=O)c1cc2ccccc2cc1O (centres undefined),0%,?,1%,?,2%,-13%
COCCn1c(C)c(C)c2c(NCCc3ccccc3)ncnc21,0.35µM*,0.85µM*,?,nt,0.5µM*,?
Cc1nn(-c2ccc(N3CCCC3)nn2)c(C)c1CCC(=O)NCc1ccc(F)cc1,nt,5%,nt,nt,nt,nt
Cc1ccc(C)c(NC(=O)c2cnc3n(c2=O)CCS3)c1,?,-18%,15%,?,4.5µM*,?
Cc1cc(C(=O)CN2C(=O)C(=O)N(Cc3ccccc3)C2=O)c(C)n1-c1ccccc1F,0%,19µM*,2%,-1%,-3%,6%
Cc1ccc(NC(=O)C2CCCN(c3ncnc4c3nc3n4CCCCC3)C2)cc1Cl (centres undefined),-14%,-3%,-9%,nt,0%,-28%
Cc1c(Cl)c([N+](=O)[O-])nn1Cc1ccc(C(=O)NN)o1,-3%,1%,1%,nt,-4%,5%
Cc1ccc(-c2noc(C3CCCCC3)n2)cc1,4µM*,?,?,22%,?,?
Cc1cccc(C)c1OCC(=O)Nc1ncn[nH]1,-3%,-1%,-5%,-9%,1%,15%
CCCCc1cc(=O)oc2cc(OCC(=O)Nc3ccccn3)ccc12,?,21µM*,13µM*,nt,4.5µM*,?
